Inconclusive results are not listed. Activity calls are given as the source filed them. Rule for the calls: active = hit-call score of the fitted dose curve at least 0.9, where 1 is the maximum; inconclusive = response in the unintended direction; inactive = score below 0.9.

For assay [1], the target named is Serine/threonine-protein phosphatase PP1-alpha catalytic subunit (Homo sapiens) (UniProt P62136). Briefly: NVS_ENZ_hPPP1CA: NovaScreen (NVS) Enzymatic Assay for human Protein Phosphatase 1 Aatalytic subunit Alpha (PPP1CA) (AID 2283200). In a few lines:
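Chemicals were first screened in duplicate at 25 uM, and those passing threshold (e.g. 30% inhibition) were run as concentration series to 50 uM. Cell-free recombinant protein, 1.33 h read, fluorescent substrate/product mobility-shift detection, normalised to DMSO.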

The target in assay [2] is human Phosphodiesterase 4A1 (PDE4A1), PDE4A (gene 5141) (UniProt P27815). Briefly: NVS_ENZ_hPDE4A1: NovaScreen (NVS) Enzymatic Assay for human Phosphodiesterase 4A1 (PDE4A1) (AID 2283191). The procedure, abridged: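 Fluorescent substrate turnover by recombinant PDE4A1 read after 1 h by mobility-shift separation. Primary duplicate screen at 25 uM; hits retested in concentration series with a 50 uM maximum, relative to DMSO.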
Chain of human Phosphodiesterase 4A1 (PDE4A1), PDE4A (gene 5141) (P27815 whole entry, looked up): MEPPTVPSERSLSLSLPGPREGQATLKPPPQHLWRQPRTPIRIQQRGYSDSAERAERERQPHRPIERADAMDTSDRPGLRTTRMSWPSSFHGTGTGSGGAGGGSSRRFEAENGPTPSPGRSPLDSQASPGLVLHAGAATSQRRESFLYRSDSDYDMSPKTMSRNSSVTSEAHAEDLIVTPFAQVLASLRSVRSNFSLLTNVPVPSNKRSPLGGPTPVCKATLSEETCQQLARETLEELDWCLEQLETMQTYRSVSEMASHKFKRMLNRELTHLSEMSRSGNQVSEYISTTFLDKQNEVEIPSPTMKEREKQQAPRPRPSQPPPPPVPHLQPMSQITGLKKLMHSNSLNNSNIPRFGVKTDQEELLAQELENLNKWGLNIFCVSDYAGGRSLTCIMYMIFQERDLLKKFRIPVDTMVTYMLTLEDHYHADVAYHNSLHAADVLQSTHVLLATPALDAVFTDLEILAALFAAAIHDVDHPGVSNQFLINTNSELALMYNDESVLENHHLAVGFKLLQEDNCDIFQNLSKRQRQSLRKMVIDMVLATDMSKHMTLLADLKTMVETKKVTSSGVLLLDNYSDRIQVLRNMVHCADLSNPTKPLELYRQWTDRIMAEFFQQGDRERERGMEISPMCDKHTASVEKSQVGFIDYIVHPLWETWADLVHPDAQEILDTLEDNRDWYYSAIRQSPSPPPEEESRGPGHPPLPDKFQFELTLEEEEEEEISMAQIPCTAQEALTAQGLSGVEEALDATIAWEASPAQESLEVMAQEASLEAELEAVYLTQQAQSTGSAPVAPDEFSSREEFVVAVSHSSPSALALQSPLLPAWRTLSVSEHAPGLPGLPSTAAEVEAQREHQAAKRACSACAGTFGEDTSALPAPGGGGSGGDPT

Assay [3] has as its target human Phosphodiesterase 5 (PDE5), PDE5A (gene 8654) (UniProt O76074). Briefly: NVS_ENZ_hPDE5: NovaScreen (NVS) Enzymatic Assay for human Phosphodiesterase 5 (PDE5) (AID 2283194). In a few lines: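 Screening began in duplicate at 25 uM, with actives taken into concentration-response. Enzyme activity of recombinant PDE5 toward its substrate was measured at 1 h by fluorescence mobility-shift detection, relative to DMSO controls.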

For assay [4], the target named is human Phosphodiesterase 10 (PDE10), PDE10A (gene 10846) (UniProt Q9Y233). Briefly: NVS_ENZ_hPDE10: NovaScreen (NVS) Enzymatic Assay for human Phosphodiesterase 10 (PDE10) (AID 2283195). In a few lines: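 Biochemical single-readout PDE10A assay, cell-free, extracted protein. Compounds first screened at 25 uM in duplicate, hits then titrated to 50 uM max. Activity measured after 1 h; loss-of-signal fitted against DMSO negative control.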
Chain of human Phosphodiesterase 10 (PDE10), PDE10A (gene 10846) (Q9Y233 whole entry, looked up): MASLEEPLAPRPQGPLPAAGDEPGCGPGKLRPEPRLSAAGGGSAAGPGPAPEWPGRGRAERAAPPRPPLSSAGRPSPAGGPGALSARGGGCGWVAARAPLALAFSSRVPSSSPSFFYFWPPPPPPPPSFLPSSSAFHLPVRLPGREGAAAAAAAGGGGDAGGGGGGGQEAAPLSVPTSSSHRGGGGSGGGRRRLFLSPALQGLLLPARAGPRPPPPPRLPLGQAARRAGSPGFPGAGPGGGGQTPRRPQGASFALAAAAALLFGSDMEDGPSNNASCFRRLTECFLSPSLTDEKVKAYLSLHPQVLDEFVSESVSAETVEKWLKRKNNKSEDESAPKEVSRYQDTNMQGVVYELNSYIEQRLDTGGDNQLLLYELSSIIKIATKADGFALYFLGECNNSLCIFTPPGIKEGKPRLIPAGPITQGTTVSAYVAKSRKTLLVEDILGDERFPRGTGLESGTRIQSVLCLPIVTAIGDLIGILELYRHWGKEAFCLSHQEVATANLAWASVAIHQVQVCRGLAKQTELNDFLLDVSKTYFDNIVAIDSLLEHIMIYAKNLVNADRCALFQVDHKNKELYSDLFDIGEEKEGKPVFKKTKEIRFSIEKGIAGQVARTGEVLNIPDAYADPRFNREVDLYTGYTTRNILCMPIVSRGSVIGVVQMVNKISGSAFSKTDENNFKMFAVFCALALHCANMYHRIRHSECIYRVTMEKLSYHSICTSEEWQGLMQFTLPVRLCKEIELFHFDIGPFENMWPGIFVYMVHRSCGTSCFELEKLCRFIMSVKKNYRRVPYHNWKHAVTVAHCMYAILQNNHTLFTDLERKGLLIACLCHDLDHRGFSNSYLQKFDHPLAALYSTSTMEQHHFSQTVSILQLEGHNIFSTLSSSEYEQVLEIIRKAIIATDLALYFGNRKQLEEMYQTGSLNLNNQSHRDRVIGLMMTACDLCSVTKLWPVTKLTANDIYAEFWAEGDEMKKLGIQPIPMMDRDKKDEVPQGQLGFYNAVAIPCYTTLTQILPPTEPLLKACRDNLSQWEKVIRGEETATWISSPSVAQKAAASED

Assay [5] addresses cAMP-dependent protein kinase catalytic subunit alpha (Homo sapiens) (UniProt P17612). Nature of the assay: NVS_ENZ_hPKA: NovaScreen (NVS) Enzymatic Assay for human Protein Kinase A (PKA) (AID 2283192). The procedure, abridged: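 Cell-free kinase activity read by fluorescence after mobility-shift separation of substrate and product, 1 h post-dosing. Single-concentration duplicate screen (25 uM) preceded singleton concentration series (top 50 uM); loss of signal versus DMSO.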

The target in assay [6] is human Mitogen- and Stress-activated Protein Kinase-1 (Msk1), RPS6KA5 (gene 9252) (UniProt O75582). Briefly: NVS_ENZ_hMsk1: NovaScreen (NVS) Enzymatic Assay for human Mitogen- and Stress-activated Protein Kinase-1 (Msk1) (AID 2283187). The procedure, abridged:
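Chemicals first run in duplicate at 25 uM, with actives followed up in singleton concentration series to 50 uM maximum. Enzyme activity came from substrate/product mobility-shift separation with fluorescence detection after 1 h incubation of the recombinant protein.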

The target in assay [7] is human Phosphoinositide 3-kinase alpha (PI3Ka), PIK3CA (gene 5290) (UniProt P42336). Briefly: NVS_ENZ_hPI3Ka: NovaScreen (NVS) Enzymatic Assay for human Phosphoinositide 3-kinase alpha (PI3Ka) (AID 2283196). The procedure, abridged: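 Enzyme activity as fluorescence after mobility-shift separation of substrate and product, 1 h reaction, recombinant human PI3Kα; concentration-response to 50 uM max for chemicals passing a 25 uM duplicate screen.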

For assay [8], the target named is human Matrix Metalloproteinase-9 (MMP9), MMP9 (gene 4318) (UniProt P14780). Briefly: NVS_ENZ_hMMP9: NovaScreen (NVS) Enzymatic Assay for human Matrix Metalloproteinase-9 (MMP9) (AID 2283190).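 Note: cell-free recombinant MMP9 protease activity read by fluorescent substrate signal; active means inhibition seen as loss of fluorescence signal versus DMSO.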 Here is the method: NVS_ENZ_hMMP9 is a biochemical, single-readout assay that uses extracted gene-proteins in a cell-free assay. Measurements were taken 1 hour after chemical dosing in a 96-well plate.NVS_ENZ_hMMP9 is one of one assay component(s) measured or calculated from the NVS_ENZ_hMMP9 assay. It is designed to make measurements of enzyme activity, a form of enzyme reporter, as detected with fluorescence intensity signals by Fluorescence technology.Data from the assay component NVS_ENZ_hMMP9 was analyzed into 1 assay endpoint. This assay endpoint, NVS_ENZ_hMMP9, was analyzed in the positive analysis fitting direction relative to DMSO as the negative control and baseline of activity. Using a type of enzyme reporter, loss-of-signal activity can be used to understand changes in the enzymatic activity as they relate to the gene MMP9. Furthermore, this assay endpoint can be referred to as a primary readout, because this assay has produced multiple assay endpoints where this one serves a enzymatic activity function. To generalize the intended target to other relatable targets, this assay endpoint is annotated to the protease intended target family, where the subfamily is matrix metalloproteinase.
Chain of human Matrix Metalloproteinase-9 (MMP9), MMP9 (gene 4318) (P14780 whole entry, looked up): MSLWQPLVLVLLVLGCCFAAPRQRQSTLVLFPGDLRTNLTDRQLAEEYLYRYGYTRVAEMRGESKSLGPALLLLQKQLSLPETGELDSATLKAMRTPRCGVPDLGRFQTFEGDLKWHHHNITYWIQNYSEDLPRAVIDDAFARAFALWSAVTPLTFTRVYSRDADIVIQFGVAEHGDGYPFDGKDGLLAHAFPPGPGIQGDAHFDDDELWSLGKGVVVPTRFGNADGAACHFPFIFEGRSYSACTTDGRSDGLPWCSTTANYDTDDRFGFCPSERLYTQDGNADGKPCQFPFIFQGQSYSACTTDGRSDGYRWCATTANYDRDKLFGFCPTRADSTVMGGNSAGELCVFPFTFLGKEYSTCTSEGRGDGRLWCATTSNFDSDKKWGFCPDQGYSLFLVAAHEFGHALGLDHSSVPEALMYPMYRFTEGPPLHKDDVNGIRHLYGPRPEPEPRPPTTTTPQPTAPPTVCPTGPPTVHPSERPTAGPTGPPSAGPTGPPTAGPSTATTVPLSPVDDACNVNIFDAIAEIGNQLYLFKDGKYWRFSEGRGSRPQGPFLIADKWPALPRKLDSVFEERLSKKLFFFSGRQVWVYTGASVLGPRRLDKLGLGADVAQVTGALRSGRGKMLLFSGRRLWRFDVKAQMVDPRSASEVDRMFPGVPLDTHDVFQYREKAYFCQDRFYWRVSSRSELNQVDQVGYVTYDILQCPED
Binding assays used specific radioligands (tritiated, iodinated) with non-radioactive competitive displacement ligands in agonist or antagonist protocols (as indicated) and various reference compounds and inhibitors to titrate specific binding to receptors and transporters. Most enzyme assays (CYPs, kinases, phosphatases, proteases, HDACs) used recombinant protein and specific substrates (fluorescence mostly, some colorimetric and radioactive) and inhibitors, followed by a biochemical separation of substrate and product. All assays for the biochemical HTS were initially run in duplicate at a single concentration (10 uM for CYP450 assays and 25 uM for all others). […] Each assay was run with positive and negative controls, and concurrent controls on every plate. […]

Assay [9] deals with human Protein Phosphatase, Mg2+/Mn2+ Dependent 1A (PPM1A), PPM1A (gene 5494) (UniProt P35813). Nature of the assay: NVS_ENZ_hPPM1A: NovaScreen (NVS) Enzymatic Assay for human Protein Phosphatase, Mg2+/Mn2+ Dependent 1A (PPM1A) (AID 2283198). The procedure, abridged: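 Primary screen in duplicate at 25 uM, with actives then titrated to a maximum of 50 uM. Recombinant PPM1A dephosphorylation of fluorescent substrate measured at 1 h, with substrate and product separated by mobility shift; inhibition fitted against DMSO.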
Chain of human Protein Phosphatase, Mg2+/Mn2+ Dependent 1A (PPM1A), PPM1A (gene 5494) (P35813 whole entry, looked up): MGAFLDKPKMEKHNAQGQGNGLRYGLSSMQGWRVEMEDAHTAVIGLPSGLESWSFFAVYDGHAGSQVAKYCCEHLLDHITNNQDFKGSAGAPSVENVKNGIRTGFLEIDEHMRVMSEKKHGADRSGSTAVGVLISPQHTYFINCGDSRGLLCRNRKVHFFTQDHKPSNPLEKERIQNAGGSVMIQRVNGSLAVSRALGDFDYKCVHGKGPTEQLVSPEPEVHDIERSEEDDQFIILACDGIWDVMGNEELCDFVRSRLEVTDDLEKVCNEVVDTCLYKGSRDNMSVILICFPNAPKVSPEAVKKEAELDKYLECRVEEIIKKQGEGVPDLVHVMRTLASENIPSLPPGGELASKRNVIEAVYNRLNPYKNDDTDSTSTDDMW

Assay [10] deals with human Protein Tyrosine Phosphatase Non-receptor Type 1 (PTPN1), PTPN1 (gene 5770) (UniProt P18031). Nature of the assay: NVS_ENZ_hPTPN1: NovaScreen (NVS) Enzymatic Assay for human Protein Tyrosine Phosphatase Non-receptor Type 1 (PTPN1) (AID 2283201). In a few lines:
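Chemicals were first tested in duplicate at 25 uM, and those passing threshold went on to singleton concentration series topping at 50 uM. Recombinant enzyme, specific substrate, product separated by mobility shift, fluorescence read at 1.33 h; activity loss relative to DMSO.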

Chain of Serine/threonine-protein phosphatase PP1-alpha catalytic subunit (Homo sapiens) (P62136 whole entry, looked up): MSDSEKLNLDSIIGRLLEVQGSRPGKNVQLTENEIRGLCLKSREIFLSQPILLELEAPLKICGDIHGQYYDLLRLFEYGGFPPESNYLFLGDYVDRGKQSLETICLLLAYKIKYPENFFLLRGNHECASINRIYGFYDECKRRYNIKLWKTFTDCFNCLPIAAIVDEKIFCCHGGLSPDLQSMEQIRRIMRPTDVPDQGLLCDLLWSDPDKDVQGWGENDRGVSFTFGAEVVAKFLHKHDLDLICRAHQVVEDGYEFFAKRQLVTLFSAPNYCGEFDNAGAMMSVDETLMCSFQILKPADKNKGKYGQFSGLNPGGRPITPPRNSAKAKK
Chain of human Mitogen- and Stress-activated Protein Kinase-1 (Msk1), RPS6KA5 (gene 9252) (O75582 whole entry, looked up): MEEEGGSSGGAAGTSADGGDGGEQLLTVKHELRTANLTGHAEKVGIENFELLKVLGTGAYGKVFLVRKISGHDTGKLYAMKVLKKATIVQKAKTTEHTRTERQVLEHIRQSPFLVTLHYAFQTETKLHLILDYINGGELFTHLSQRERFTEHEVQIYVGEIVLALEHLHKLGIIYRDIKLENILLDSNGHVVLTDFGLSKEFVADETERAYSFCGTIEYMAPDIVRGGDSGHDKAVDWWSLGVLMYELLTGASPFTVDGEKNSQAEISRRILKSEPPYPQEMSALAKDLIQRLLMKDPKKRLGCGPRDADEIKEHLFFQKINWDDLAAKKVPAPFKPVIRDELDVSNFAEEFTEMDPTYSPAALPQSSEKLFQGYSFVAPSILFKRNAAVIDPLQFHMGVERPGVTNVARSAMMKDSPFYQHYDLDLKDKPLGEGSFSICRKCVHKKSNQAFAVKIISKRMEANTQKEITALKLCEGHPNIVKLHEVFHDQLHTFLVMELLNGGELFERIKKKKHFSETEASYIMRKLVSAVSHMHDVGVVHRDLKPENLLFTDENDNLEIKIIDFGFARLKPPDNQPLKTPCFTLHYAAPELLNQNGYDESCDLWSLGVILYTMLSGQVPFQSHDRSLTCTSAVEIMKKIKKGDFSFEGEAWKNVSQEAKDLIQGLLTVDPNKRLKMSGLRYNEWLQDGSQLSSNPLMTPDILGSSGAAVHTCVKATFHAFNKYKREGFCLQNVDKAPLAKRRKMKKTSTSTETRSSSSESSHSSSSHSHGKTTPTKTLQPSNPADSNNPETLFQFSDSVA
Chain of human Protein Tyrosine Phosphatase Non-receptor Type 1 (PTPN1), PTPN1 (gene 5770) (P18031 whole entry, looked up): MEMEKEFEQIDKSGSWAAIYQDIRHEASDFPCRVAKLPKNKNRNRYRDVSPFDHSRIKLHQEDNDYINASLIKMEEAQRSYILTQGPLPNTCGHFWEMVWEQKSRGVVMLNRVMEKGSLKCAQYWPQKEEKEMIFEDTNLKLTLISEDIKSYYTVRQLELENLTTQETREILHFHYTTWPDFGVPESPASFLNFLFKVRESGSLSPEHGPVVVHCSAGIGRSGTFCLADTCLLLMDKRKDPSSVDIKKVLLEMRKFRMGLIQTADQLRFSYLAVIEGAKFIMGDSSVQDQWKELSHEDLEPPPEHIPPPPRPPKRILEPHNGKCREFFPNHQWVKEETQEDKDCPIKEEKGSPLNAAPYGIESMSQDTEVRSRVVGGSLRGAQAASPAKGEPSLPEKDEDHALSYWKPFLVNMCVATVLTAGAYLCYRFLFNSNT

Take `N#C[C@@H]1CC(F)(F)CN1C(=O)CNC1CC2CCC(C1)N2c1ncccn1` (some centres not stated): in [1], the call was inactive.
For the compound `CCc1nn(C2CCCCC2)c2cc(C3(C#N)CCC(C(=O)O)CC3)ccc12` (configuration not stated), the concentration at half-maximal activity (AC50) in assay [2] is 0.00229 µM (active). The outcome in assay [3] and in assay [4] was inactive.
Turning to `c1ccc2cc3c(ccc4ccccc43)cc2c1`, in [2], the compound was classed as inactive.
Consider `CCCOC(=O)c1ccc(O)cc1`, for which the compound was called inactive in [1].
Take `NC(=O)N1C(=O)C(C(=O)c2cc(Cl)cs2)c2cc(F)c(Cl)cc21` (configuration not stated): in [5], the concentration at half-maximal activity (AC50) was 25 µM (active).
With `COCC(C)OCC(C)O` (configuration not stated), the compound was classed as inactive in assay [6] and in assay [7].
`Cc1oc(-c2ccccc2)nc1CCOc1ccc(C[C@H](Nc2ccccc2C(=O)c2ccccc2)C(=O)O)cc1`: the concentration at half-maximal activity (AC50) in assay [8] is 11.9 µM (active).
`NC(=O)N(O)[C@@H]1C=C[C@H](Oc2cccc(Oc3ccc(F)cc3)c2)C1`: the concentration at half-maximal activity (AC50) in assay [2] was 23 µM (active). The compound was classed as inactive in assay [9].
As to `CCCCCCCC(=O)O`, the outcome in [6], in assay [5], in [3] and in assay [10] was inactive.
For `OCCC(F)(F)C(F)(F)C(F)(F)C(F)(F)C(F)(F)C(F)(F)F`, in assay [3], the outcome was inactive.
Consider `COC(=O)CCCCC(=O)OC`, for which the result in assay [3] and in assay [9] was inactive.
As for `CCCCCCCCCCCCc1ccccc1S(=O)(=O)O`, the values for the AC50 in [6], in assay [9] and in [10] were 16.8 µM (active), 30.2 µM (active) and 15.5 µM (active), respectively.
Turning to `Cc1cc(CCN2CCN(c3nsc4ccccc34)CC2)cc2c1NC(=O)CC2(C)C`, the outcome in assay [2] was inactive. Moreover, the concentration at half-maximal activity (AC50) in assay [3] was 25.6 µM (active); in [4], 25 µM (active).
In the case of `CCCOc1sc(C(=O)N2CCC(c3cc(CN)ccc3F)CC2)c(C)c1Br`, the compound was called inactive in assay [5] and in [9].
`CCN(CC)CCNc1ccc(CNC=O)c2sc3ccc(OC)cc3c(=O)c12`: the compound was classed as inactive in assay [8] and in [1]. Besides, the AC50 in assay [2] is 11.8 µM (active); in assay [3] it was 6.82 µM (active); in assay [4], 2.06 µM (active).

Source of the values: PubChem BioAssay (EPA / NIEHS).
